Molecules are shown by their SMILES. ± gives the standard deviation of the averaged measurements.

This assay deals with RPE1. Kind of assay: nucleolar normality score relative to DMSO (fraction of DMSO control); RPE1 is a non-cancer human cell line; higher = more normal nucleoli (less nucleolar stress). The protocol:
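Selected screen hits were validated in hTERT lines (BJ5TA, CHON-002, RPE1) and cancer lines (DLD1, HCT116). Cells were immunostained for nucleolin and UBF and the nucleolar normality score was measured per field of view, with 4 fields per drug. Scores are normalized to each cell line's own DMSO control. Dose and time are not stated for this panel.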
In turn, `CCc1cnn2c(NCc3ccc[n+]([O-])c3)cc(N3CCCC[C@H]3CCO)nc12` [Dinaciclib] yielded a nucleolar normality score of 0.268 ± 0.01.

In the case of `C=CCNC1=C2C[C@@H](C)C[C@H](OC)[C@H](O)[C@@H](C)/C=C(\C)[C@H](OC(N)=O)[C@@H](OC)/C=C\C=C(/C)C(=O)NC(=CC1=O)C2=O`, the nucleolar normality score worked out at 0.296 ± 0.014.

The compound `COC[C@H](NC(=O)c1cnc(C)s1)C(=O)N[C@@H](COC)C(=O)N[C@@H](Cc1ccccc1)C(=O)[C@@]1(C)CO1` [Oprozomib] came in with a nucleolar normality score of 0.55 ± 0.037.

Compound `Cc1cnc(CNC(=O)c2c(=O)c3ccc(N4CCCN(C)CC4)nc3n3c2sc2ccccc23)cn1` displayed a nucleolar normality score of 0.277 ± 0.066.

Turning to `CC(C)C[C@H](NC(=O)[C@H](CCc1ccccc1)NC(=O)CN1CCOCC1)C(=O)N[C@@H](Cc1ccccc1)C(=O)N[C@@H](CC(C)C)C(=O)[C@@]1(C)CO1` [Carfilzomib], the nucleolar normality score was 0.501 ± 0.086.

As for `CC(C)n1nc(-c2ccc3oc(N)nc3c2)c2c(N)ncnc21` [Sapanisertib], the nucleolar normality score came to 0.405 ± 0.0078.

With `Cc1nc(-c2cn3c(n2)-c2ccc(-c4cnn(C(C)(C)C(N)=O)c4)cc2OCC3)n(C(C)C)n1` [Taselisib], the nucleolar normality score was found to be 0.376 ± 0.0084.

The compound `COc1cccc2c1C(=O)c1c(O)c3c(c(O)c1C2=O)C[C@@](O)(C(=O)CO)C[C@@H]3O[C@H]1C[C@H](N)[C@H](O)[C@H](C)O1` [Doxorubicin] gave a nucleolar normality score of 0.133 ± 0.011.

Compound `CC(C)c1cc(C(=O)N2Cc3ccc(CN4CCN(C)CC4)cc3C2)c(O)cc1O` [Onalespib] showed a nucleolar normality score of 0.289 ± 0.0093.

Consider `CN(C)CCNC(=O)c1cccn2c(=O)c3cc4ccccc4cc3nc12`, for which the nucleolar normality score is 0.0724 ± 0.012.

In turn, `CN1CC[C@H](c2c(O)cc(O)c3c(=O)cc(-c4ccccc4Cl)oc23)[C@H](O)C1` [Flavopiridol] showed a nucleolar normality score of 0.254 ± 0.019.

The compound `CC(C)c1c2cc(-c3ccnc(NC4CCC(NC5CCOCC5)CC4)n3)ccc2nn1C` (configuration not stated) displayed a nucleolar normality score of 0.462 ± 0.015.

Source of the values: the supplement of paper PMC10723795.
